Test results reported in publication PMC4336329 (PLoS ONE, 2015).
The whole screen tested about 310,000 compounds, of which about 14,000 (4.5%) showed an effect of 50% or more. The effect is printed as a negative number. The sample holds strong results, similar compounds and a random draw of the others, so the mix is not that of the screen.

The compounds below were run against human ether-à-go-go-related gene (hERG) potassium channel (human, UniProt Q12809) (assay: primary screen, population patch clamp on CHO cells stably expressing hERG; higher = less effect of the substance).
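Further: peak tail current of the secondary pulse compared with the same well before compound.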

Chain of human ether-à-go-go-related gene (hERG) potassium channel (Q12809 whole entry, looked up): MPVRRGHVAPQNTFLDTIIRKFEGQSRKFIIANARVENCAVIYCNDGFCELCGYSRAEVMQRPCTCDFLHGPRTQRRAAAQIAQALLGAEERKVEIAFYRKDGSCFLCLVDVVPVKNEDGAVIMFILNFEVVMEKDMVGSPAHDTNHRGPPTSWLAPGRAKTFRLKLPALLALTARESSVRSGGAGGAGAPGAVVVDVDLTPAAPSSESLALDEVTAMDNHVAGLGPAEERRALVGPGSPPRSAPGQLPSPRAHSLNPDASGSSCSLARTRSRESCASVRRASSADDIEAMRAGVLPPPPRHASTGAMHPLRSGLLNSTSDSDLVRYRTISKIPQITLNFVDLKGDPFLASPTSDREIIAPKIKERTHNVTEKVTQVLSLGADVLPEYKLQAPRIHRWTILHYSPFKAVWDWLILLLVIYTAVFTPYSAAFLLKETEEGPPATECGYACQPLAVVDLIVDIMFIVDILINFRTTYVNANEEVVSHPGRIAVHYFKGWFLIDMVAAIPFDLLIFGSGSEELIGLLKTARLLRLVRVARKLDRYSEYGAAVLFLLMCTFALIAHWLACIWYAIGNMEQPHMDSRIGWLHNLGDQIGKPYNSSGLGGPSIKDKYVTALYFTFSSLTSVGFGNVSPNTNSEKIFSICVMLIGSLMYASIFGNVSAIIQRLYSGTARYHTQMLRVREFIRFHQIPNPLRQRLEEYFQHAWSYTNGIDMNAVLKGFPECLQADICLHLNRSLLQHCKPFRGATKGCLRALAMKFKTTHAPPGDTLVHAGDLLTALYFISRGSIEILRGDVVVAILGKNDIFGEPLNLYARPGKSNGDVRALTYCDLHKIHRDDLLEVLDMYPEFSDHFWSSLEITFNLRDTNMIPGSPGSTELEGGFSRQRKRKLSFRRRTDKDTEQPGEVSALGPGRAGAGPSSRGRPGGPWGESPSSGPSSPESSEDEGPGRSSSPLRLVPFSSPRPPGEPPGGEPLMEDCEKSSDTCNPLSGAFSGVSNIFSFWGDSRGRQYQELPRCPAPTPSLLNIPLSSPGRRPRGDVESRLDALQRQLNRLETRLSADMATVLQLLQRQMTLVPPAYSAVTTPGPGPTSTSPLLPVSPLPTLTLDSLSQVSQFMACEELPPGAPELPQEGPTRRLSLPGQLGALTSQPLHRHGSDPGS

| Structure (SMILES) | hERG current change (%, negative = inhibition) at 10uM [%] |
| --- | --- |
| CCc1ccc2[nH]c(=O)c(CN(CCN3CCOCC3)C(=O)Nc3ccccc3F)cc2c1 | -23.1 |
| CCn1c(SCC(=O)N2CCCCC2)nc(O)cc1=O | -7.46 |
| O=C(Nc1ccccn1)Nc1ccccc1Cl | 23.2 |
| COc1cccc(NC(=O)CN(C)C(=O)c2cc(S(=O)(=O)N3CCCCCC3)ccc2OC)c1 | -50.9 |
| COc1ccc(CN2C3CCCC2CC(NC(=O)Nc2ccccc2)C3)cc1 (stereo not drawn) | -74.1 |
| CCCCC(CCC(=O)Nc1ccccc1C(=O)OCC)C(=O)O (stereo not drawn) | -3.09 |
| CC(NC(=O)CN1CCN(c2ccc(Cl)cc2)CC1)c1ccccc1 (stereo not drawn) | -42.7 |
| CC(C(=O)O)n1nc2ccccc2n1 (stereo not drawn) | 21.4 |
| COc1ccc(OC)c(S(=O)(=O)N2CCC(C(=O)NCc3ccncc3)CC2)c1 | 16.4 |
| COc1ccc(OC(C)c2nnc(N)s2)cc1 (stereo not drawn) | -71.4 |
| O=C(COc1ccc(Cl)cc1Cl)N1CCCN(C(=O)COc2ccc(Cl)cc2Cl)CC1 | -47.2 |
| O=C(c1nc2ccccn2c1CNCCCn1ncc2ccccc21)N1CCCC1 | -37.7 |
| CCOc1cc(CNCCO)cc(Br)c1OCc1ccc(Cl)cc1.Cl | -16.5 |
| c1ccc(COCCN2CCN(CCOCc3ccccc3)CC2)cc1 | -39.5 |
| CC(=O)NCCC(=O)N1CCCC(CNC(=O)c2ccc(-c3ccccc3)cc2)C1 (stereo not drawn) | -0.511 |
| O=C(NCc1cccnc1)C(Cl)(Cl)Cl | 0.208 |
| CC(C)C(=O)NC(c1ccco1)c1c(O)ccc2ccccc12 (stereo not drawn) | 14.1 |
| CN(C)CCCN(Cc1ccccc1)C(=S)Nc1cccc(C(F)(F)F)c1 | -52.6 |
| COc1ccc(CNc2ccc3c(c2)ncn3-c2ccccc2OC)cc1 | -23 |
| CN(C)c1cccc(C(=O)N2CCCC(C(=O)c3cc(F)ccc3F)C2)c1 (stereo not drawn) | 0.21 |
| CCOc1ccc(NC(=O)CN2CCC(n3cnc4cc(F)ccc43)CC2)cc1 | -74.3 |
| CCC(=O)c1cc(F)ccc1OCC(=O)N1CCN(c2ccc(F)cc2)CC1 | -72.1 |

| Structure (SMILES) | hERG current change (%, negative = inhibition) at 10uM [%] |
| --- | --- |
| CCC(C)Sc1nnc(NC(=O)C2CCN(C(=O)c3ccco3)CC2)s1 (stereo not drawn) | -57.2 |
| COc1ccc(N2CCN(CCCNC(=O)C3(S(=O)(=O)c4ccc(Cl)cc4)CC3)CC2)cc1 | -61.5 |
| COc1ccc(CCNC(=O)c2cc([N+](=O)[O-])ccc2N2CCOCC2)cc1 | -33 |
| CCc1nc(SCc2cccnc2)c2c(=O)n(C)c(=O)n(C)c2n1 | -10.7 |
| CC(C)NC(=O)Cn1nnc(-c2ccc(Cl)cc2)n1 | 4.9 |
| Cc1ccc(S(=O)(=O)NC(C(=O)Oc2cc3oc(=O)cc(C)c3cc2Cl)C(C)C)cc1 (stereo not drawn) | -34.3 |
| O=C(/C=C/c1cccc([N+](=O)[O-])c1)NCc1ccccc1 | -23.2 |
| CCOc1ccc(NC(=O)CSc2nnc(C3CC3)n2C2CC2)cc1 | -15.7 |
| CCn1c(=O)n(CC)c2cc(NS(=O)(=O)c3ccccc3)ccc21 | -68.7 |
| COc1ccc(C(=O)NCc2nnc(SCC(=O)Nc3cccc(OC)c3)o2)cc1 | -1.25 |
| CCCc1c2c(cc3c(=O)cc(C(=O)OCC)oc13)CCCC2 | -0.971 |
| Cc1oc(-c2cc3c(cc2Cl)OCO3)nc1CN1CCCC(C(=O)N2CCOCC2)C1 (stereo not drawn) | -24.7 |
| Cc1ccc(-c2cc(-c3ccccc3)no2)c(O)c1 | 17.4 |
| Cc1ccc(-c2csc(NC(=O)CSc3nc4ccccc4c(=O)n3CCCN(C)C)n2)cc1 | -35.2 |
| O=C(CC(C(=O)O)C1CCCO1)Nc1cccc(C(F)(F)F)c1 (stereo not drawn) | 5.84 |
| Cc1cccn2c(=O)c3cc(C(=O)NC4CCCC4)c(=N)n(CC4CCCO4)c3nc12 (stereo not drawn) | -74.4 |
| CC1CCN(CCOc2ccc(Cl)c(Cl)c2)CC1 | -46.3 |
| Cc1cccc(NC(=O)CSc2ccc(-c3ccco3)nn2)c1 | -59.5 |
| CC(C)N(CCCNC(=O)c1nn(C)c2c1CS(=O)(=O)c1ccccc1-2)Cc1ccccc1 | -34.5 |
| COc1ccc(NC(=O)c2cccc([N+](=O)[O-])c2)cc1 | 13 |
| CCn1ccnc1CN1CCCC(C(=O)c2cc(F)ccc2OC)C1 (stereo not drawn) | -33 |
| O=C(CSc1nnc(COc2ccccc2)n1Cc1ccco1)c1ccc(F)cc1 | -21.1 |

| Structure (SMILES) | hERG current change (%, negative = inhibition) at 10uM [%] |
| --- | --- |
| O=C(Nc1ccc(-c2n[nH]c(=S)o2)cc1)c1ccccc1 | 15.6 |
| COC(=O)C1Sc2[nH]c(=O)sc2C2c3ccccc3OC(=O)C12 (stereo not drawn) | -22.6 |
| CCCCN(C)CCNC(=O)c1cc2cc3ccc(OC)cc3nc2o1 | -43 |
| COc1ccc(S(=O)(=O)N2CCC(C(=O)NC3(C)CCS(=O)(=O)C3)CC2)cc1OC (stereo not drawn) | 7.87 |
| Nc1c2c(nc3ccccc13)CCC2.O=C(O)/C=C/C(=O)O | -18.2 |
| O=S(=O)(NCC(c1ccco1)N1CCN(c2ccc(F)cc2)CC1)c1ccc(F)cc1 (stereo not drawn) | -0.721 |
| CC(C)CN1CCN(Cc2cc3ccccc3[nH]2)CC1CCO (stereo not drawn) | -8.69 |
| CCc1nn(CCCN2CCN(c3cccc(Cl)c3)CC2)c(=O)n1CCOc1ccccc1.Cl | -65 |
| CCCN1CCN(CCCNC(=O)c2ccc3c(Cl)c4c(nc3c2)CCCC4)CC1 | -61.1 |
| COc1cc(S(=O)(=O)N(Cc2ccccc2)Cc2ccccn2)ccc1-n1cnnn1 | 2.81 |
| COc1ccc(OC)c(CCNC(=O)c2ccc(CS(=O)Cc3ccc(Cl)cc3)o2)c1 (stereo not drawn) | -31 |
| CCc1cccc2c(C(=O)COC(=O)c3nn(C)c(=O)c4ccccc34)c[nH]c12 | -65.6 |
| O=C(CN1CCOCC1)NN=C(c1ccccc1)c1ccccc1 | 20.8 |
| CCOc1ccc(CCNc2cc(C)nc3ncnn23)cc1OCC | -5 |
| CC(NC(=O)c1cnccn1)c1ccc(S(N)(=O)=O)cc1 (stereo not drawn) | -2.33 |
| N#CCc1ccc(NC(=O)CSc2nnc(C3CC3)n2C2CC2)cc1 | 9.18 |
| COc1ccc(C(c2nnnn2C2CCCCC2)N2CCN(C)CC2)c(OC)c1 (stereo not drawn) | -4.87 |
| O=C(CN1CCOCC1)N/N=C/c1ccc(-c2ccc(C(=O)O)cc2)o1 | -12 |
| COc1ccc(/C=C/C(=O)OCC(=O)Nc2c(C)cccc2C)cc1 | 12.5 |
| Cc1cccc(C)c1NC(=O)C(NC(=O)c1ccccn1)c1ccc([N+](=O)[O-])cc1 (stereo not drawn) | 7.6 |
| Cc1ccc(-c2nc3ccc(NS(=O)(=O)c4ccccc4)cc3[nH]2)o1 | -47.3 |
| Cc1cc(N2CCN(c3ccccc3)CC2)n2c(n1)nc1ccccc12 | -68.7 |

| Structure (SMILES) | hERG current change (%, negative = inhibition) at 10uM [%] |
| --- | --- |
| O=C1C2C3c4ccccc4C(c4ccccc43)[C@@H]2C(=O)N1c1ccccn1 (stereo partly drawn) | 5.6 |
| CC1(C)CC2CC(C)(CN2CC(O)COc2ccccc2)C1.O=C(O)C(=O)O (stereo not drawn) | -41.5 |
| Cc1ccc(Cn2c(SC3CCOC3=O)nc3ccccc3c2=O)cc1 (stereo not drawn) | -42.9 |
| Cn1c(SCC(=O)NCc2ccccc2)nc2c([nH]c3ccccc32)c1=O | 8.94 |
| CCOc1ccc2nc(NC(=O)c3cnccn3)sc2c1 | 2.76 |
| C=CCn1c(SCC(=O)N2CCCC2=O)nc2sc(CC)cc2c1=O | -70.9 |
| O=C(CN1CCOCC1)Nc1cc(Cl)ccc1Cl | -32.5 |
| O=C(COC(=O)c1cc[n+]([O-])cc1)Nc1ccc(Cl)cc1[N+](=O)[O-] | 15.6 |
| COc1ccc(C(=O)c2ccc([N+](=O)[O-])cc2Cl)cc1 | -16.2 |
| CCCN(CCC)CC(C)(C)NS(=O)(=O)c1ccc(Cl)cc1 | -17.1 |
| CC(=O)NC(Cc1c[nH]c2ccccc12)C(=O)NCc1ccco1 (stereo not drawn) | 12.5 |
| CCOC(=O)N1CCN(C(=O)CN(Cc2ccc(Cl)cc2)S(=O)(=O)c2ccccc2)CC1 | -70.1 |
| Cc1cc(C)cc(-n2c3nc4ccccc4nc3c3c(=O)n(Cc4ccco4)cnc32)c1 | 6.26 |
| CCCCCCC(=O)N1C/C=C\C(c2ccc(OC)cc2)N(Cc2ccc(F)cc2)C(=O)C1 (stereo not drawn) | -43.7 |
| COc1cccc(C(=O)NC23CC4CC(CC(C4)C2)C3)c1 | 2.17 |
| CC(=O)Nc1ccc(NC(=O)CSc2nnc(C)n2-c2ccccc2)cc1 | 26.1 |
| CCOc1ccc(-c2nnc(SCC(=O)N3CCOCC3)o2)cc1 | 2.8 |
| COc1ccc(Cl)cc1N1Cc2ccccc2C1 | -3.46 |
| COc1ccc(-c2nc(C#N)c(NCC3CCCO3)o2)cc1OC (stereo not drawn) | 6.28 |
| CCN1CCN(CCNC(=O)Nc2ccc([N+](=O)[O-])cc2)CC1 | -12.2 |
| COc1ccccc1OCCNC(=O)c1cc(=O)[nH]c2ccccc12 | -4.62 |
